Some test systems named below: SK-MEL-2 melanoma; EKVX NSCLC; SN12C renal; UO-31 renal; TK-10 renal; ACHN renal; A498 renal; CCRF-CEM leukemia; MOLT-4 leukemia; SR leukemia; RPMI-8226 leukemia; OVCAR-8 ovarian; OVCAR-5 ovarian; OVCAR-4 ovarian; SK-OV-3 ovarian; IGROV1 ovarian; OVCAR-3 ovarian; HS 578T breast; NCI/ADR-RES ovarian.
Holding throughout (assay): NCI-60 one-dose screen, 48 h (100 = growth as untreated, 0 = no growth, -100 = all killed)
Common to all, as to settings: 10 µM unless noted

This is part of a sample that, as a whole, favours compounds with a hit. Of some 83,000 tested, about 20% had one in any assay.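 Compound tested at a single concentration for 48 hours in 96-well plates; a percent growth value below 10 was scored as active.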 Values without a mark were called inactive. Active and inactive are the calls of the source.

For the compound `O=C(Nc1ccc(F)cc1)Nc1ccc(Br)c(C(F)(F)F)c1`, the growth with SK-MEL-2 melanoma is -11.1% (active); in the experiment on EKVX NSCLC, 7.24% (active); in the experiment with SN12C renal it was 11.3%; with UO-31 renal it was 7.01% (active); in the experiment with TK-10 renal, 10.4%; with ACHN renal it was 2.25% (active). The growth with A498 renal was 4.62% (active); with CCRF-CEM leukemia it was 6.73% (active); in the experiment on MOLT-4 leukemia, 12.8%; in the experiment with SR leukemia, 13.8%; with RPMI-8226 leukemia it was -29.7% (active); in the experiment on OVCAR-8 ovarian it was 11.4%. Further, the growth in the experiment on OVCAR-5 ovarian is 30.2%; with OVCAR-4 ovarian it was 22.5%; with SK-OV-3 ovarian, -8.74% (active); in the experiment with IGROV1 ovarian, 25.7%; in the experiment on OVCAR-3 ovarian it was 11.9%; in the experiment on HS 578T breast, 35.4%. The growth in the experiment on NCI/ADR-RES ovarian was 1.19% (active).
As to `COc1cc2ncnc(Oc3ccc(NC(=O)Nc4ccc(CN5CCOCC5)c(C(F)(F)F)c4)c4ccccc34)c2cc1OC`, the growth with SK-MEL-2 melanoma is 52.1%; with EKVX NSCLC, 16%; with SN12C renal it was 8.87% (active); with UO-31 renal, -11.9% (active); with TK-10 renal, 12.7%; with ACHN renal it was -3.27% (active). Further, the growth is -11.3% (active) in the experiment on A498 renal; 20.1% in the experiment with CCRF-CEM leukemia; -20.7% (active) in the experiment on MOLT-4 leukemia; 17.1% in the experiment with SR leukemia; -20.4% (active) in the experiment on RPMI-8226 leukemia; 18.9% in the experiment with OVCAR-8 ovarian. Further, the growth in the experiment with OVCAR-5 ovarian is 50.1%; in the experiment on OVCAR-4 ovarian it was 13.7%; in the experiment on SK-OV-3 ovarian, -6.16% (active); with IGROV1 ovarian, 6.05% (active); in the experiment with OVCAR-3 ovarian, 31.9%; with HS 578T breast it was 45.5%. Also, the growth in the experiment on NCI/ADR-RES ovarian is 21.8%.
For the compound `O=[N+]([O-])c1ccc(NS(=O)(=O)c2ccccc2)c2ccccc12`, the growth with SK-MEL-2 melanoma is 12.1%; in the experiment on EKVX NSCLC, 38.2%; in the experiment with SN12C renal it was 44.5%; in the experiment with UO-31 renal, 25.5%; in the experiment with TK-10 renal it was 53.1%; with ACHN renal it was 63.6%. Besides, the growth with A498 renal is 35.9%; in the experiment on CCRF-CEM leukemia, 40.3%; in the experiment with MOLT-4 leukemia, 38%; in the experiment with SR leukemia, 51.6%; with RPMI-8226 leukemia, 11.7%; with OVCAR-8 ovarian it was 63.1%. Besides, the growth with OVCAR-5 ovarian was 84.4%; with OVCAR-4 ovarian, 40.6%; in the experiment on SK-OV-3 ovarian it was 34.7%; in the experiment with IGROV1 ovarian, 30.2%; in the experiment with OVCAR-3 ovarian, 25.5%; in the experiment with HS 578T breast it was 48%. Also, the growth with NCI/ADR-RES ovarian is 51%.
With `S=c1[nH]nc(Cn2c3ccccc3c3ccncc32)o1`, the growth is 96.6% in the experiment with SK-MEL-2 melanoma; 106% in the experiment with EKVX NSCLC; 102% in the experiment on SN12C renal; 97.3% in the experiment on UO-31 renal; 102% in the experiment with TK-10 renal; 98.3% in the experiment with ACHN renal. Besides, the growth is 97.3% with A498 renal; 84.6% in the experiment on CCRF-CEM leukemia; 93.8% in the experiment on MOLT-4 leukemia; 99.9% with SR leukemia; 97.3% in the experiment with RPMI-8226 leukemia; 94.2% with OVCAR-8 ovarian. Further, the growth in the experiment with OVCAR-5 ovarian was 102%; in the experiment on OVCAR-4 ovarian, 96.7%; with SK-OV-3 ovarian, 94.5%; in the experiment on IGROV1 ovarian it was 103%; in the experiment with OVCAR-3 ovarian, 97.8%; with HS 578T breast it was 106%. For the same compound, the growth in the experiment on NCI/ADR-RES ovarian is 102%.
In the case of `Cc1ccc2c(c1)Nc1ccc(C)cc1C2(C)C`, the growth is 88.9% in the experiment on SK-MEL-2 melanoma; 87.8% with EKVX NSCLC; 103% with SN12C renal; 91.3% with UO-31 renal; 102% in the experiment on TK-10 renal; 112% with ACHN renal. Moreover, the growth with A498 renal is 118%; in the experiment on CCRF-CEM leukemia, 92.8%; in the experiment on MOLT-4 leukemia it was 73.4%; in the experiment with SR leukemia, 88.3%; in the experiment on RPMI-8226 leukemia, 85.4%; with OVCAR-8 ovarian it was 103%. Also, the growth in the experiment on OVCAR-5 ovarian is 105%; with OVCAR-4 ovarian, 92.3%; with SK-OV-3 ovarian it was 82.2%; with IGROV1 ovarian, 106%; in the experiment on OVCAR-3 ovarian it was 97.7%; in the experiment with HS 578T breast, 113%. The growth in the experiment on NCI/ADR-RES ovarian was 105%.
Turning to `O=C(Nc1ccc(F)cc1)Nc1ccc(Cl)c([N+](=O)[O-])c1`, the growth was 2.67% (active) with SK-MEL-2 melanoma; 15.8% in the experiment on EKVX NSCLC; 15.8% in the experiment with SN12C renal; 8.43% (active) in the experiment on UO-31 renal; 16.6% with TK-10 renal; 4.79% (active) in the experiment on ACHN renal. The growth in the experiment on A498 renal was 25.7%; with CCRF-CEM leukemia, 18.6%; with MOLT-4 leukemia, 5.48% (active); in the experiment on SR leukemia it was 31.8%; with RPMI-8226 leukemia, -28% (active); in the experiment on OVCAR-8 ovarian, 17.8%. Also, the growth is 44.3% in the experiment on OVCAR-5 ovarian; 16.5% in the experiment with OVCAR-4 ovarian; 34% in the experiment with SK-OV-3 ovarian; 22.4% with IGROV1 ovarian; 10.1% with OVCAR-3 ovarian; 55.8% in the experiment on HS 578T breast. In addition, the growth with NCI/ADR-RES ovarian was 14.1%.
Turning to `OCc1cnccc1NC12CC3CC(CC(C3)C1)C2`, the growth in the experiment on SK-MEL-2 melanoma is 95.1%; with EKVX NSCLC, 103%; in the experiment with SN12C renal, 105%; in the experiment on UO-31 renal, 90.1%; in the experiment with TK-10 renal it was 99.1%; in the experiment with ACHN renal, 101%. Also, the growth in the experiment on A498 renal was 94.7%; in the experiment with CCRF-CEM leukemia, 95.9%; in the experiment on MOLT-4 leukemia, 88.8%; in the experiment with SR leukemia it was 98.9%; in the experiment with RPMI-8226 leukemia it was 96.8%; in the experiment on OVCAR-8 ovarian, 93.8%. Also, the growth in the experiment with OVCAR-5 ovarian is 107%; in the experiment on OVCAR-4 ovarian, 101%; in the experiment with SK-OV-3 ovarian, 100%; in the experiment with IGROV1 ovarian, 102%; in the experiment on OVCAR-3 ovarian it was 103%; with HS 578T breast, 103%. Further, the growth in the experiment on NCI/ADR-RES ovarian is 98.8%.
Take `CN(C)c1ncc(C#Cc2c(F)cccc2F)c2ccccc12`: the growth with SK-MEL-2 melanoma is 81.5%; in the experiment on EKVX NSCLC, 74.8%; with SN12C renal, 78.8%; with UO-31 renal, 54.8%; in the experiment with TK-10 renal, 112%; in the experiment on ACHN renal, 96.3%. In addition, the growth is 100% with A498 renal; 96.3% in the experiment on CCRF-CEM leukemia; 80.8% in the experiment with MOLT-4 leukemia; 83.8% in the experiment with SR leukemia; 68.1% with RPMI-8226 leukemia; 93.7% with OVCAR-8 ovarian. The growth with OVCAR-5 ovarian is 99.8%; in the experiment with OVCAR-4 ovarian it was 85.3%; in the experiment with SK-OV-3 ovarian it was 89.3%; in the experiment with IGROV1 ovarian, 48.2%; in the experiment with OVCAR-3 ovarian, 88.4%; in the experiment with HS 578T breast it was 108%. Moreover, the growth with NCI/ADR-RES ovarian is 92.9%.

For the origin of these results see PubChem BioAssay (NCI).
